Data published in PubChem BioAssay (NCATS).
Results filed as inconclusive are left out. Entries that show only a call come without a potency. A number with no mark means an inactive call. Calls of active or inactive are those of the source. Calls come from the whole dose curve; as a rule, active = well fitted inhibition curve with a large enough effect; inconclusive = small, poorly fitted or top-dose-only effect; inactive = flat fitted curve, though single readings scatter. Where a SMILES comes first, the peptide text is derived from it. Bridges are numbered along the chain shown (N, C = ends). [ ]: non-standard residue; d: D form. The star is where a group is joined. Dab(CH2SO3H) = N[C@@H](CCNCS(=O)(=O)O)C(=O)O; X3 = CC[C@@H](C)CCCCC(=O)*; Dab = NCC[C@H](N)C(=O)O

assay: P-glycoprotein substrates identified in KB-8-5-11 adenocarcinoma cell line, qHTS therapeutic library screen (AID 1346987); conditions: KB-8-5-11 (P-gp overexpressing) viability, CellTiter-Glo, 72 h; series mostly up to 44.5 µM; note: nearly all actives have a fitted effect of over 65% in size
Summary of the method: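 Compounds are pinned in dose-response onto KB-8-5-11 cells (500 cells/well, colchicine-free medium) and left 72 h at 37 degree C. CellTiter-Glo luminescence then yields AC50 values.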
Potency is the fitted concentration of half-maximal effect.

Row | SMILES | Potency | activity change, negative = cytotoxicity | outcome
1 | O=C1NCc2nc3ccccc3c(=O)n2C1Cc1c[nH]c2ccccc12 (configuration not stated) | inactive | – | –
2 | CCNC(=O)[C@H]1O[C@H](n2cnc3c(NCC(c4ccccc4)c4ccccc4)nc(C(=O)NCCNC(=O)NC4CCN(c5ccccn5)CC4)nc32)[C@H](O)[C@@H]1O | inactive | – | –
3 | OC[C@H]1O[C@@H](OCCc2ccc(O)cc2)[C@H](O)[C@@H](O)[C@@H]1O | inactive | – | –
4 | CC[C@@H](c1ccc(F)c(F)c1)n1c(C(=O)OC)c(-c2ccno2)[nH]c1=S | inactive | – | –
5 | CC(=O)O[C@H]1[C@H](C)[C@@H](O)[C@H]2[C@@H]1C=C(C(=O)O)[C@H]1C[C@@H]3[C@H]([C@H]21)[C@H]1C(=O)O[C@@H]2CC[C@@]3(C)O[C@]1(O)[C@@H]2C | inactive | – | –
6 | CC(C)(C)NCc1cc(Nc2ccnc3cc(Cl)ccc23)c2c(c1O)CCCC2 | – | 0.372% [at 0.354 µM] | –
7 | CC[C@H]1OC(=O)[C@H](C)[C@@H](OC2C[C@@](C)(OC)[C@@H](O)[C@H](C)O2)[C@H](C)[C@@H](OC2O[C@H](C)C[C@H](NC)[C@H]2O)[C@](C)(O)C[C@@H](C)CN(C)[C@H](C)[C@@H](O)[C@]1(C)O (some centres not stated) | inactive | – | –
8 | CC[C@@H](C)CCCCC(=O)N[C@@H](CCNCS(=O)(=O)O)C(=O)N[C@H](C(=O)N[C@@H](CCNCS(=O)(=O)O)C(=O)N[C@H]1CCNC(=O)[C@H]([C@@H](C)O)NC(=O)[C@H](CCNCS(=O)(=O)O)NC(=O)[C@H](CCNCS(=O)(=O)O)NC(=O)[C@H](CC(C)C)NC(=O)[C@@H](CC(C)C)NC(=O)[C@H](CCNCS(=O)(=O)O)NC1=O)[C@@H](C)O (X3-[Dab(CH2SO3H)]T[Dab(CH2SO3H)][Dab][Dab(CH2SO3H)][dL]L[Dab(CH2SO3H)][Dab(CH2SO3H)]T; lactam 4-C) | inactive | – | –
9 | C/C=C(\C)C(=O)OC[C@H]1O[C@H](O[C@H]2O[C@H](CO)[C@@H](OC(=O)/C(C)=C/C)[C@H](O)[C@H]2O[C@@H]2O[C@H](CO)[C@@H](O)[C@H](O)[C@H]2O)[C@H](O[C@@H]2O[C@H](CO)[C@@H](O)[C@H](O)[C@H]2O)[C@@H](O)[C@@H]1O | – | – | inactive [at 9.29 µM]
10 | C=C1C[C@]23C[C@H]1CC[C@H]2[C@]1(C)CCC[C@@]2(CO)C(=O)O[C@H]([C@H]21)[C@@H]3O | inactive | – | –
11 | C=CC1(C)CC2=CCC3C(C)(C(=O)O)CCCC3(C)C2CC1OC(C)=O (configuration not stated) | inactive | – | –
12 | CC(=O)OC(C)OC(=O)C(C)c1ccc(-c2ccccc2)c(F)c1 (configuration not stated) | inactive | – | –
13 | C=CC1(C)CC(OC(=O)C(=C)C(O)COC(C)=O)C(C(=C)C(=O)OC)C(O)C1C(=C)CO (configuration not stated) | inactive | – | –
14 | CN1Cc2c(N)cccc2C(c2ccccc2)C1 (configuration not stated) | inactive | – | –
15 | CC(C)CC(=O)OC[C@H]1O[C@@](COC(=O)CC(C)C)(O[C@H]2O[C@H](CO)[C@@H](O)[C@H](O)[C@H]2O)[C@@H](OC(=O)CC(C)C)[C@@H]1OC(=O)CC(C)C | inactive | – | –
16 | COc1cccc2c1CCC[C@H]2CN(C)CCc1ccc2ccoc2c1 | inactive | – | –

Row | SMILES | Potency | activity change, negative = cytotoxicity | outcome
17 | COc1cc(C(=O)OC[C@H]2O[C@H](O[C@@]3(CO)O[C@@H](CO)[C@H](O)[C@H]3O)[C@H](O)[C@@H](O)[C@@H]2O)ccc1O | inactive | – | –
18 | COc1c2c(c(C)c3c1C(=O)OC3)OC1(C)CC(O)C3(O)C(C)(C)OC(=O)CCC3(C)C1C2 (configuration not stated) | inactive | – | –
19 | COc1cc(N2CCC(O)CC2)ccc1Nc1cc(Nc2ccccc2S(=O)(=O)C(C)C)c2cc[nH]c2n1 | 11.4 µM (active) | – | –
20 | CC1=CC(=O)C[C@H]2[C@@H]1CC[C@@H](C)[C@]21CO[C@H](c2ccoc2)C1=O | inactive | – | –
21 | CC1=CC(=O)C2C(C)(C)CCCC2(C)C12CCC1(COC(=O)C1)O2 (configuration not stated) | inactive | – | –
22 | CC1CCC2C(C)(C)C(O)CCC2(C)C12Cc1c(O)cc3c(c1O2)CN(C(CCC(N)=O)C(=O)O)C3=O (configuration not stated) | inactive | – | –
23 | CCCCCCCCCCCCCC[n+]1ccc(C)cc1 | inactive | – | –
24 | CC1(C)CCCC2(C)C1C(O)C=C(CO)C2(O)C(=O)O (configuration not stated) | inactive | – | –
25 | C[C@H](NCc1ccc(OCc2ccccc2F)cc1)C(N)=O | inactive | – | –
26 | CC(C)C(C#N)O[C@@H]1O[C@H](CO[C@@H]2OC[C@](O)(CO)[C@H]2O)[C@@H](O)[C@H](O)[C@H]1O (some centres not stated) | inactive | – | –
27 | CCC[C@@H]1C[C@@H](C(=O)N[C@H](C(C)Cl)[C@H]2O[C@H](SC)[C@H](O)[C@@H](O)[C@H]2O)N(C)C1 (some centres not stated) | inactive | – | –
28 | CC(C)C(=O)O[C@@H]1[C@@H](O)[C@@H](O[C@H]2O[C@H](CO)[C@@H](O)[C@H](O)[C@H]2O)O[C@H](CO)[C@H]1O | inactive | – | –
29 | O=C(O)c1cnn(-c2nc3cc(OC(F)(F)F)c(Cl)cc3[nH]2)c1 | inactive | – | –
30 | NC(=O)c1ccc(OCC2NC(=O)C3CCCN3C2=O)cc1 (configuration not stated) | inactive | – | –
31 | CC1CCC2(C)C(CC(O)C(O)C23CO3)C1(C)CCC1=CC(=O)OC1O (configuration not stated) | inactive | – | –
32 | O=C1C[C@@H](c2ccc(O)cc2)Oc2cc(O)ccc21 | inactive | – | –
